Rows were chosen to be rich in hits. Some 2.4% of all compounds tested hit in one or more screens of this group.
D2 antagonist: antagonists of human D2 dopamine receptor. P14416. HEK293 TREx D2 cells, calcium flux, dopamine EC80. inhibition, % at 10 µM. hit rate 2% among 340,000; in the data active = inhibition above about 30%; inactive = below that, where a call was filed; note: 0% is about no effect
Target sequence (P14416 whole entry, looked up): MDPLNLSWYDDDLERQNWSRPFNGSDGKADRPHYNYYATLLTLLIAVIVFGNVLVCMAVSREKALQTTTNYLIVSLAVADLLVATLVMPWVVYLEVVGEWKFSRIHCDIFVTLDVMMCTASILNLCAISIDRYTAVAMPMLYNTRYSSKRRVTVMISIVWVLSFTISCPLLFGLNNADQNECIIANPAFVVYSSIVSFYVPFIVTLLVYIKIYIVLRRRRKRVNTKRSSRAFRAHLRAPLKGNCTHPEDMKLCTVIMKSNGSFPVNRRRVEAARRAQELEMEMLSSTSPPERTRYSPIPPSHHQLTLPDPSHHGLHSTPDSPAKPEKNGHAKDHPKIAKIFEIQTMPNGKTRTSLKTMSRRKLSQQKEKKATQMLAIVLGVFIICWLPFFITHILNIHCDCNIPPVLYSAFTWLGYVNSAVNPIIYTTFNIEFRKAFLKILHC
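Compounds are added to dye-loaded, induced HEK293 T-REx cells coupled to calcium release via D2; after a 3 min kinetic read an EC80 dopamine stimulus is given and fluorescence is recorded for 3 more min.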
D2 PAM-1: positive allosteric modulators of human D2 dopamine receptor | HEK293 T-REx D2, calcium flux, EC20 dopamine potentiation | potentiation, % at 10 µM | hit rate 0.34% among 340,000 | AID 485347;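 active = potentiation over 3 SD above the plate norm, cut at about 30% in these data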; note: 0% is about no effect
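Calcium flux readout, no-wash dye, 1 read/s. Inducible HEK293 Trex D2 line, overnight 30 C. Compound alone 180 s (agonist flags), then EC20 dopamine, another 180 s to score potentiation.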
D2 PAM-2: positive allosteric modulators of human D2 dopamine receptor. P14416. AID 624464. hit rate 0.23% among 360,000. DiscoveRx D2 beta-arrestin cells, luminescence, 90 min; 100% = 57 uM dopamine signal. potentiation, % (test concentration not listed); in the data active = potentiation above about 50%; inconclusive = mostly about 30% to 49%
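PathHunter beta-arrestin assay in DiscoveRx D2 cells. Compounds were added with an EC20 of dopamine (50 nM final) for 90 min at 37 deg C. Luminescence was read 1 h after detection reagent, with 57 uM dopamine as the EC100 control.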
D2 ag-1: D2 dopamine receptor (human) agonism; activation, % at 2 µM; AID 485358; hit rate 0.53% among 340,000; P14416; HEK293 T-REx D2 cells, calcium flux agonist mode;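 active = activation over 3 SD above normal in the single-dose calcium agonist read, cut at about 30% in these data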; note: 0% is about no effect
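Agonism scored from kinetic calcium signal (1 read/sec, 180 s) following compound pin transfer, after a 10 s baseline. Cells: HEK293 Trex line expressing inducible D2 receptor coupled to calcium, dye-loaded after overnight culture at 30 C.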
D2 ag-2: activates the human D2 dopamine receptor; DiscoveRx PathHunter D2 beta-arrestin, luminescence, 90 min; 100% = 57 uM dopamine signal; activation, % (no concentration beside the values); hit rate 0.084% among 360,000; P14416; in the data active = activation above about 40%; inconclusive = between about 15% and that limit
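DiscoveRx PathHunter D2 beta-arrestin cells (2,100/well) attached overnight, then compound-stimulated 90 min at 37 C in HBSS/10 mM HEPES/0.1% Tween-20 buffer; beta-galactosidase complementation read by luminescence after 1 h at ambient temperature. Dopamine 57 uM final (EC100) as control.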
Numbers without * were called inactive; ? = inconclusive; · = no result shown.

SMILES	D2 antagonist	D2 PAM-1	D2 PAM-2	D2 ag-1	D2 ag-2
OCC1(Cc2ccc(Cl)cc2)CCN(Cc2ccccc2F)CC1	-4.5	-16.9	-25.2	1.1	-4.6
COc1ccccc1N(CC(O)Cn1ccnc1C)S(=O)(=O)c1ccc(C)cc1 (configuration not stated)	67.2*	-19.8	-7.2	0.2	-2.8
CCOC(=O)c1c(C)oc2nc(C)nc(N3CCN(c4cccc(C(F)(F)F)c4)CC3)c12	·	0.6	·	-0.2	·
Cc1ccc(C(C)C)c(OCc2nn(CC(=O)c3ccc(Cl)cc3)c3[n+]2CCCCC3)c1	33.0*	-27.9	-23.4	1.2	-11.6
Cc1nnc(N/N=C/c2c(Cl)cccc2Cl)n1N	3.9	-4.1	14.1	0.0	3.7
O=c1[nH]c(/C=C/c2ccccn2)nc2ccccc12	37.1*	1.9	-6.1	1.1	-9.2
CCN(CC)CCNC(=O)c1cc2c(-c3ccc(Cl)cc3)nn(C)c2s1	2.3	-14.0	10.5	6.5	0.4
COc1ccc(OCC(O)CN2C(=O)NC(C)(C)C2=O)cc1 (configuration not stated)	31.1*	-7.9	-2.6	-0.3	-1.1
CCc1ccccc1NC(=O)c1ccc2c(c1)CCCN2S(C)(=O)=O	·	3.7	·	0.4	·
CN(CCC(=O)Nc1ccc(Cl)cc1)Cc1ccccc1	45.2*	-26.3	-27.6	-0.6	-10.0
O=C(C1CC(=O)N(c2ccccc2F)C1)N1CCOCC1 (configuration not stated)	·	·	1.0	·	1.8
COc1ccccc1N1CCN(C(=S)Nc2ccc(F)cc2)CC1	-10.5	-3.3	-15.4	1.1	3.0
Cc1ccccc1C(=O)NC1CCN(C(=O)NC2CCCCC2)CC1	-6.9	0.2	-2.2	-1.0	8.5
Cc1cc(C)n2nc(C(=O)Nc3c(C)nn(Cc4ccc(F)cc4)c3C)cc2n1	51.5*	-2.2	-0.8	0.9	11.9
N=c1sccn1CC(=O)NCCc1ccc(Cl)cc1Cl	39.0*	-8.8	-23.9	-0.3	-3.4
COC(=O)c1cc2c(ccn2-c2ccc(F)cc2)n1Cc1ccc(C#N)cc1	-5.4	1.1	-4.9	6.0	-3.4
CCCNCC1COc2ccccc2O1 (configuration not stated)	32.5*	-29.2	-13.7	12.8	0.2
CCC(=O)N(CCC1(C(C)C)CCOC(C)(C)C1)Cc1ccco1 (configuration not stated)	-18.1	1.1	-10.0	0.8	-1.9
CCN(CC)C(=O)c1cnn(-c2ccc(F)cc2)c1-n1cccc1	·	·	·	0.7	·
O=C(O)C1C2CCC(C2)C1C(=O)NCCc1ccccc1 (configuration not stated)	9.8	-13.5	-1.4	35.7*	-1.0
CCn1nnc2cc(C(=O)Nc3cccc(C)c3C)ccc21	·	0.7	·	0.1	·
O=C(c1ccccc1)N1CCN(CC(O)COc2cccc3ccccc23)CC1 (configuration not stated)	6.5	-1.4	-25.5	2.2	2.8
CN(Cc1ccccc1)C(=O)c1ccc(NC(=O)c2ccccc2)cc1	-16.8	36.9*	-10.6	-0.1	-1.8
CCN(CC)S(=O)(=O)c1ccc2c(c1)N(CC(=O)Nc1ccc(F)cc1F)C(=O)C1CCCN21 (configuration not stated)	·	-0.5	·	0.4	·
Nc1c(C(O)(C(F)(F)F)C(F)(F)F)cc(C(O)(C(F)(F)F)C(F)(F)F)c2ccccc12	14.7	-3.9	91.4*	1.2	?
SMILES	D2 antagonist	D2 PAM-1	D2 PAM-2	D2 ag-1	D2 ag-2
COc1cc(/C=C(\C#N)c2nc3ccccc3[nH]2)cc(Cl)c1OCc1ccccc1Cl	·	15.3	·	-0.2	·
FC(F)(F)c1cccc(CN2CCC(c3cc(-c4cccs4)n[nH]3)CC2)c1	83.9*	-33.0	-16.1	0.1	3.0
Cc1cc(C)cc(NC(=O)C2CC3CCC2C3)c1 (configuration not stated)	55.7*	-16.5	-2.3	-1.7	-2.2
CCOC(=O)C1CCCN(CC(O)COC(c2ccccc2)c2ccccc2)C1 (configuration not stated)	33.4*	·	-12.1	-3.0	-1.6
c1cc2c(cc1Cn1cnnn1)OCO2	1.5	-13.1	-16.2	0.2	-2.6
O=C(NNC1CC(=O)N(c2ccc(Cl)cc2)C1=O)c1ccco1 (configuration not stated)	2.5	-2.9	-9.3	0.5	-2.5
CC1=C(C(=O)NCc2ccccc2C)C2(CCCCC2)OC1=O	·	-0.9	·	-0.1	·
O=C(Nc1ccc(O)cc1C(=O)O)c1cccs1	34.6*	25.2	9.5	0.0	-0.6
Cc1cc2ncn(/N=C/c3ccc4c(c3)OCO4)c2cc1C	89.0*	-0.6	-2.9	2.0	-3.4
CN(C)CCCNC(=S)/N=c1\sccn1Cc1ccccc1Cl	90.4*	-40.2	-11.0	0.3	-1.8
CSCCC(NC(=O)c1ccccc1)C(=O)NCCc1ccc2c(c1)OCCO2 (configuration not stated)	65.6*	-9.9	-28.0	0.0	1.2
Cc1csc2c(NC3CCN(Cc4ccccc4)CC3)ncnc12	89.2*	-24.0	-3.9	-0.8	-1.5
CC(=NNC(=S)N1CC2CCC(CC2)C1)c1cnccn1	·	·	97.2*	·	?
CCC(CC)NC(=O)CSc1ccc(S(=O)(=O)N2CCCCC2)cn1	-2.5	3.1	2.6	-0.5	-0.3
CN(C)c1ccc(C(CNC(=O)c2ccc(C(C)(C)C)cc2)N2CCOCC2)cc1 (configuration not stated)	·	-4.8	·	·	·
Cc1ccc(CN2CCC(c3nc4ccc(Cl)cc4[nH]3)CC2)cc1	86.8*	-15.3	-31.1	-0.4	-1.2
COc1cccc(N2C(=O)Nc3ccc(Br)cc3C2(O)C(=O)NCCCN(C)C)c1 (configuration not stated)	11.1	-5.4	1.0	0.2	0.5
CCOc1ccc(NC(=O)Cn2cc(S(=O)(=O)NC)c(S(=O)(=O)NC)c2)cc1	·	-0.4	·	·	·
OCC1(Cc2ccccc2)CCN(Cc2ccccn2)CC1	-6.6	10.0	-6.2	-0.3	4.1
c1coc(CNC2CCCCCCC2)c1	-5.3	0.7	20.6	-0.1	-2.1
COc1ccc(NC(=O)CC2C(=O)N(c3ccc(C)cc3)C(=O)N2Cc2cccnc2)cc1 (configuration not stated)	·	6.1	·	0.8	·
Cc1ccn2c(Nc3ccc(C(C)C)cc3)c(-c3cccs3)nc2c1	·	-0.2	·	-1.1	·
O=[N+]([O-])c1ccc(S(=O)(=O)c2cccc(C(F)(F)F)c2)nc1	·	·	-22.1	·	10.7
COc1ccc(CCN2CC(C(=O)NCc3cccc(F)c3)CCC2=O)cc1 (configuration not stated)	·	·	2.9	·	-1.4
COc1ccc(C(CNC(=O)C(C)(C)Oc2ccc(Cl)cc2)N2CCCC2)cc1 (configuration not stated)	97.3*	-24.2	-36.9	0.5	-0.7
